Compound activity deposited in PubChem BioAssay by several laboratories.
A selection: hits, their analogues and other compounds. The true share with any hit is near 1.5%.
Glyco luc inh = increase of ERlucT glycosylation luciferase signal, primary screen, N-linked glycosylation inhibitor project, D54 ERlucT cells, luminescence, set 2 | D54 ERlucT glycosylation luciferase reporter, 24 h; percent of 100 nM tunicamycin response | reporter increase, % at 12.5 µM | 360,000 tested, 0.23% active | AID 588692, 2011;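 active = mean luciferase reporter signal, scaled so untreated is 0 and the glycosylation-blocking control 100, at or above a set limit in every replicate; inconclusive = mean reaches the limit but not every replicate does; inactive = mean below the limit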;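 also: luciferase carries N-glycosylation sites so blocking glycosylation raises the light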
DNA FID counter = compounds displacing fluorescent DNA intercalator, primary screen, artefact control for HCV NS3 helicase inhibitor project, biochemical, FID fluorescence; DNA fluorescent intercalator displacement; 290,000 tested, 0.17% active; inhibition, % at 7.9 µM; in the data active = inhibition above about 37%;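 also: higher means more ethidium bromide displaced from hairpin DNA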
miR122 inh = miR-122 Renilla sensor signal increase in Huh7, primary screen, miR-122 inhibitor project, cell-based, single point, plate reader; Huh7 miR-122 Renilla luciferase sensor, 48 h; neutral wells = 0, positive control = 100; activation (reporter increase), % at 12.5 µM; AID 602342, 2012; 340,000 tested, 0.3% active;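 active = mean replicate activation score at least 90 and every replicate individually at or above 90; inconclusive = only one of the two criteria met; inactive = neither criterion met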;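 also: higher luciferase means less miR-122 activity so hits act as miR-122 inhibitors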
NRP1-CendR mod = modulators of CendR peptide binding to NRP-1, primary screen, biochemical, fluorescence polarization, uHTS | Neuropilin-1 (Homo sapiens), O14786 | FAM-RPARPAR peptide binding to NRP-1 | inhibition, % at 25 µM | 360,000 tested, 0.85% active | AID 602438, 2012;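 active = inhibition or corrected inhibition above about 18%, plus a signal ratio from 0.5 to 1.5, limit read from the data, passing the limit was not always enough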
RAD54 inh = inhibitors of human RAD54 branch migration, primary screen, biochemical, fluorescence, single point; DNA repair and recombination protein RAD54-like (Homo sapiens), Q92698; RAD54 Holliday junction branch migration, FAM/BHQ fluorescence; inhibition, % at 10.4 µM; 360,000 tested, 0.14% active; AID 602329, 2012;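 active = mean normalized replicate activity at least 40 and at least half of replicates scoring 40 or more; inconclusive = only one of the two criteria met; inactive = mean below 40 and under half of replicates reaching 40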;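 also: inhibitors cause a drop in the FAM fluorescence signal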
RAD52 anneal inh = RAD52 DNA annealing inhibitors, primary screen, biochemical, FRET, single point, set 2; recombinant RAD52 DNA annealing, FRET fluorescence; inhibition, % at 18.7 µM; 360,000 tested, 0.46% active;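 active = every replicate showing at least 50% inhibition; inconclusive = mean inhibition at least 50% but not in every replicate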
Target sequence (P43351 whole entry, looked up): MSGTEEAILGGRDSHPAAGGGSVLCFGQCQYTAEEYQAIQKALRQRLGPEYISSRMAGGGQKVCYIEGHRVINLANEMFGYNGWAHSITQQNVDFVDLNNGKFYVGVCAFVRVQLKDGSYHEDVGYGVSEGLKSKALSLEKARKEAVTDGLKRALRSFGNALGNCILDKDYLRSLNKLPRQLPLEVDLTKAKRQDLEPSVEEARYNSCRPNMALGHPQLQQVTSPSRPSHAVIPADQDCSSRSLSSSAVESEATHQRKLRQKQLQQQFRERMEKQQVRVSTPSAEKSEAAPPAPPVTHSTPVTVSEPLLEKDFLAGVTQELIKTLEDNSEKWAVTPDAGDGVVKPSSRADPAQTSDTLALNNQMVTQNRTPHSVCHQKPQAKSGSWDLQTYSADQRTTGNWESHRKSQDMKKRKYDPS
Numbers stand for hits; - = inactive; ? = inconclusive; . = no result given.

SMILES	Glyco luc inh	DNA FID counter	miR122 inh	NRP1-CendR mod	RAD54 inh	RAD52 anneal inh
CCN(CC)CCN(C(=O)c1cc2ccccc2cc1OC)c1nc2ccc(F)cc2s1	-	-	-	-	-	-
CSc1nc2ccc(S(=O)(=O)NC3CCCCC3)cc2s1	-	-	175	-	.	.
O=C(C[C@@H]1CC[C@@H]2[C@H](COC[C@@H](O)CN2C(=O)c2cccnc2)O1)NCc1ccc(Cl)cc1	.	.	-	.	-	-
N=C1C(=O)OCC1c1cc(Cl)ccc1NC(=O)Nc1ccccc1 (configuration not stated)	-	-	-	38.8	-	.
CCOC(=O)C1=C(N)Oc2cc(O)ccc2C1c1cccc(Cl)c1 (configuration not stated)	-	-	-	27	-	-
CCN(CC)S(=O)(=O)c1cccc(NC(=O)COC(=O)c2cc(C)oc2C)c1	-	-	-	-	-	-
CC(C)CCNc1nc(-c2ccco2)c2c(c1C#N)CCCC2	-	-	-	-	-	.
O=C(Nc1cc(F)ccc1F)N1CCCCN2[C@@H](CO)[C@H](c3ccc(-c4cccnc4)cc3)[C@@H]2C1	.	.	-	.	-	.
N#Cc1ccc(S(=O)(=O)N2CCN(CC(=O)Nc3ccccc3C(=O)NC3CC3)CC2)cc1	-	.	-	-	-	-
CC(=O)N1CCSc2ccc(S(=O)(=O)Nc3ccc(C)cc3)cc21	-	-	?	22	-	-
c1ncc(-c2ccc(C3[C@@H]4CN(Cc5ccc6c(c5)OCO6)C[C@H]3N4)cc2)cn1 (some centres not stated)	.	.	.	.	.	51.2
CCOC(=O)C1=C[C@@H](C(C)(C)C)N(S(=O)(=O)c2ccc([N+](=O)[O-])cc2)[C@H]1c1ccccc1	-	.	-	22.7	-	-
CCCCC[C@@H](C)N1C[C@H](COCc2ccccc2)Oc2cc(N3CC[C@H](O)C3)ccc2S1(=O)=O	.	.	.	20	.	-
Cc1[nH][nH]c(=O)c1C(c1ccc(-c2ccc(C(=O)O)cc2)o1)c1c(C)[nH][nH]c1=O	-	-	.	-	.	-
CN1CCCCN2[C@H](C1)[C@@H](c1ccc(C#Cc3ccccc3F)cc1)[C@@H]2CO	.	.	-	.	-	65
COc1ccc(C(=O)N2C[C@H]3[C@@H](c4ccccc42)[C@@H](CO)N3Cc2ccccc2Cl)cc1	.	.	-	.	-	-
OC[C@@H]1[C@H](c2ccc(/C=C/c3ccccc3)cc2)[C@H]2CN(CCC(F)(F)F)CCCCN12	.	.	-	.	-	-
CC(=O)N1[C@H](CO)[C@@H](c2ccccc2)C12CN(Cc1nccs1)C2	.	.	.	.	.	-
Cc1cc(C(=O)OCC(=O)Nc2cccc(S(=O)(=O)N(C)C)c2)c(C)o1	-	-	-	24	.	-
O=C(C1CCCC1)N1CCCCN2[C@H](CO)[C@@H](c3ccc(C#CC4(O)CCCC4)cc3)[C@H]2C1	.	.	-	.	-	-
CCCc1cc(=O)oc2cc(OCc3nn[nH]n3)ccc12	-	-	164	-	-	.
C[C@@H]1CCCCO[C@H](CN(C)Cc2ccc(C(=O)O)cc2)[C@H](C)CN([C@@H](C)CO)C(=O)c2cc(NC(=O)c3ccncc3)ccc2O1	.	.	-	.	-	101
Cc1nc(NCc2ccco2)c2c(C)c(C)sc2n1	-	-	129	-	-	.
CO[C@@H]1CN(C)C(=O)c2cc(NC(=O)C3CCC3)ccc2OC[C@H](C)N(Cc2ccccn2)C[C@@H]1C	.	.	.	.	-	-
CC1(C)O[C@@H]2[C@H](O1)[C@@H](CO)O[C@H]2n1cnc2c(=O)[nH]cnc21	-	.	-	25.7	-	-
O=C(Nc1cc(F)ccc1F)N[C@@H]1CC[C@H](CCn2cc(C3CC3)nn2)O[C@@H]1CO	.	.	-	.	-	-
O=C(C[C@@H]1CC[C@@H]2[C@H](COC[C@@H](O)CN2C(=O)Nc2ccccc2)O1)NC1Cc2ccccc2C1	.	.	-	.	-	-
